Measurements: PubChem BioAssay (NCATS)
Results filed as inconclusive are left out. The source made the active and inactive calls. Calls follow the shape of the dose curve; as a rule, active = well fitted curve in the direction sought with a large enough effect; inconclusive = small, poorly fitted or top-dose-only effect, or another doubt; inactive = no such curve, though single readings can be large; an effect the other way counts as inactive or inconclusive.

Tests used:
[1] = MultiTox-Fluor Cytotoxicity Assay - LYMP1-001 - Dead Cells (AID 946)
How it was run: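 AC50 from Hill fit of concentration-response; data normalized to DMSO (basal) and 15 uM tetraoctylammonium bromide (100%). LYMP1-001 lymphoblastoid cells, 2500/well, 16 hr compound at 37 C; dead-cell protease fluorescence, Ex/Em 485/520.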

[2] = MultiTox-Fluor Cytotoxicity Assay - LYMP1-001 - Live Cells (AID 947)
[3] = Cell Viability - LYMP1-002 - Assay at 16 hr (AID 948)
How it was run: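 In this qHTS, lymphoblastoid LYMP1-002 cells (human) receive compounds for 16 hr at 37 C. Viability is taken from CellTiter-Glo ATP luminescence, and AC50 derives from standard Hill fits.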

[4] = MultiTox-Fluor Cytotoxicity Assay - LYMP1-002 - Live Cells (AID 955)
How it was run: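 Human lymphoblastoid LYMP1-002 cells, 2500/well in complete medium, rested 5 hr at 37 C, then exposed to compounds for 16 hr at 37 C. Live-cell protease cleavage of GF-AFC read by fluorescence (Ex/Em 405/510) after 60 min at room temperature; AC50 from Hill fits.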

[5] = MultiTox-Fluor Cytotoxicity Assay - LYMP1-002 - Dead Cells (AID 960); also: nearly all actives have a fitted effect of over 60% in size
How it was run: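 Human lymphoblastoid cells (LYMP1-002), 2500/well in complete medium, were exposed to compounds for 16 hr at 37 C. Dead-cell protease activity was read as bis-AAF-R110 fluorescence (Ex/Em 485/520), normalized to DMSO and 15 uM tetraoctylammonium bromide; AC50 from Hill fits.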

[6] = MultiTox-Fluor Cytotoxicity Assay - LYMP1-003 - Dead Cells (AID 961); also: nearly all actives have a fitted effect of over 70% in size
How it was run: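 Human lymphoblastoid LYMP1-003 cells (2500/well) were treated with compounds for 16 hr at 37 C in complete medium. Dead-cell protease release was read by bis-AAF-R110 fluorescence (Ex/Em 485/520). AC50 came from Hill fits, normalized to DMSO and 15 uM tetraoctylammonium bromide.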

[7] = MultiTox-Fluor Cytotoxicity Assay - LYMP1-003 - Live Cells (AID 962);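 also: cytotoxic hits lower the live-cell protease signal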
How it was run: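 LYMP1-003 human lymphoblastoid cells (2500/well) in complete medium were preincubated 5 hr at 37 C, then exposed to compounds for 16 hr at 37 C. Live-cell protease cleavage of GF-AFC read by fluorescence (Ex/Em 405/510); AC50 from Hill fits.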

[8] = Cell Viability - LYMP1-003 - Assay at 24 hr (AID 963)
How it was run: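 Human lymphoblastoid LYMP1-003 cells (2500/well) were rested 5 hr at 37 C, then exposed to compounds in complete medium for 24 hr at 37 C. Cellular ATP was quantified by CellTiter-Glo luminescence, and AC50 values came from Hill fits of concentration-response data.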

[9] = Cell Viability - LYMP1-003 - Assay at 40 hr (AID 964); also: series mostly up to about 92 µM; nearly all actives have a fitted effect of over 60% in size
How it was run: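 Human lymphoblastoid LYMP1-003 cells, 2500/well in complete medium, rested 5 hr at 37 C, then exposed to compounds for 40 hr at 37 C. Viability read as intracellular ATP by CellTiter-Glo luminescence; AC50 from Hill fits of concentration-response data.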

[10] = Cell Viability - LYMP2-003 (AID 965);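 also: cells exposed to compounds for 24 h before reading; nearly all actives have a fitted effect of over 50% in size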
How it was run: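 qHTS, human lymphoblastoid line, 2500 cells/well, complete medium. 24 h drug, 37 C. ATP-based luminescent readout; Hill-fit AC50.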

[11] = Cell Viability - LYMP2-004 (AID 966); also: nearly all actives have a fitted effect of over 65% in size
How it was run: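 Human lymphoblastoid cells (2500/well) in complete medium were treated with compounds for 24 hr at 37 C, then intracellular ATP was measured by CellTiter-Glo luminescence. AC50 values came from Hill-equation fits of concentration-response data.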

[12] = Cell Viability - LYMP2-005 (AID 967); also: series mostly up to about 92 µM
How it was run: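 Luciferase-based ATP quantitation served as the viability measure in human lymphoblastoid LYMP2-005 cells exposed to test compounds for 24 h at 37 C in complete culture medium. Potency (AC50) was obtained by fitting concentration-response curves with the Hill equation.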

[13] = Cell Viability - LYMP2-009 (AID 968); also: series mostly up to about 92 µM; nearly all actives have a fitted effect of over 55% in size
[14] = Cell Viability - LYMP2-011 (AID 969); also: nearly all actives have a fitted effect of over 60% in size
How it was run: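 Human lymphoblastoid cells (2500/well) were plated in complete medium, preincubated 5 hr at 37 C, then exposed to compounds for 24 hr at 37 C. Intracellular ATP was read by CellTiter-Glo luminescence, and AC50 came from Hill-equation concentration-response fits.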

[15] = Cell Viability - LYMP2-013 (AID 970); also: series mostly up to about 92 µM; nearly all actives have a fitted effect of over 55% in size
How it was run: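 Human lymphoblastoid cells, 2500/well, were preincubated 5 hr at 37 C, then treated with compounds for 24 hr at 37 C in complete medium. Intracellular ATP was read by CellTiter-Glo luminescence; AC50 from Hill-equation fits of concentration-response data.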

[16] = Cell Viability - LYMP2-015 (AID 971); also: nearly all actives have a fitted effect of over 55% in size
How it was run: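 Human lymphoblastoid cells (2500/well) in complete medium were preincubated 5 hr at 37 C, then compound-treated 24 hr at 37 C. Intracellular ATP was read by CellTiter-Glo luminescence after 30 min at room temperature; AC50 came from Hill-equation concentration-response fits.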

[17] = Cell Viability - LYMP2-017 (AID 972); also: series mostly up to about 92 µM; nearly all actives have a fitted effect of over 55% in size
How it was run: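 Human lymphoblastoid cells (2500/well) were seeded in complete medium, held 5 hr at 37 C, then exposed to compounds for 24 hr at 37 C. Intracellular ATP was read by CellTiter-Glo luminescence after 30 min at room temperature, with AC50 values from Hill-equation fits.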

[18] = Cell Viability - LYMP2-019 (AID 973); also: nearly all actives have a fitted effect of over 55% in size
How it was run: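 Human lymphoblastoid cells were seeded at 2500 cells/well, preincubated 5 hr at 37 C, then exposed to compounds for 24 hr at 37 C in complete medium. Intracellular ATP was measured by CellTiter-Glo luminescence; AC50 from Hill fits.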

[19] = Cell Viability - LYMP2-021 (AID 974)
How it was run: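 Human lymphoblastoid cells (2500/well) were preincubated 5 hr at 37 C, then exposed to compounds for 24 hr at 37 C in complete medium. Intracellular ATP was read by CellTiter-Glo luminescence; AC50 came from Hill-equation fits of concentration-response data.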

[20] = Cell Viability - LYMP2-023 (AID 975)
How it was run: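 Human lymphoblastoid cells (2500/well) were preincubated 5 hr at 37 C, then exposed to compounds for 24 hr at 37 C in complete medium. Cellular ATP was read by CellTiter-Glo luminescence, and AC50 came from Hill-equation fits.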

Measured: Potency

O=C(Cl)c1ccccc1[N+](=O)[O-]
inactive: all assays above

CC(C=O)Cc1ccc(C(C)(C)C)cc1 (configuration not stated)
inactive: all assays above

C1CCOC1
inactive: all assays above

Cc1ccc2nc(-c3ccc(N)cc3)sc2c1S(=O)(=O)O
not listed: [19]
inactive: all other assays above

NS(=O)(=O)O
inactive: all assays above

Nc1cc([N+](=O)[O-])ccc1C(=O)O
inactive: all assays above

CC(C)CCOC(=O)/C=C/c1ccccc1
inactive: all assays above

NC(=O)c1cccc([N+](=O)[O-])c1
inactive: all assays above

O=C(Cl)c1c(Cl)cccc1Cl
not listed: [13] | [15]
inactive: all other assays above

CCCCC(CC)CO (configuration not stated)
not listed: [13]
inactive: all other assays above

O=C1CCCCC1
not listed: [13] | [15]
inactive: all other assays above

C=C(C)C1CC=C(C)C(OC(C)=O)C1 (configuration not stated)
not listed: [12]
inactive: all other assays above

O=[N+]([O-])c1cccc(C(F)(F)F)c1
not listed: [16]
inactive: all other assays above

CCOCCO
not listed: [13]
inactive: all other assays above

Cc1cccc2ccccc12
not listed: [12]
inactive: all other assays above

Nc1cccc(S(=O)(=O)O)c1
not listed: [13] | [16] | [18]
inactive: all other assays above
